Compound activity: PubChem, several laboratories
The full list was thinned out, with hits kept by preference.
ROCK2 inh: ROCK2 (human) kinase inhibition | O75116 | AID 604 | inhibition, % at 6 µM | purified ROCK2, Kinase-Glo ATP depletion luminescence | 60,000 tested, 0.35% active;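 active means inhibition above the screen-wide mean inhibition plus 3 SD, cut at about 18% in these data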;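 further: plate controls were DMSO wells for no effect and Y-27632 control wells after no-enzyme background subtraction for full effect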
DAT uptake mod: human DAT dopamine uptake with cocaine, either direction; AID 449768; Q01959; B-score at 10 µM; 110,000 tested, 1.3% active; LLC-PK1 hDAT cells, [14C]-dopamine uptake with cocaine IC80; actives deviate in either direction;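 active means Z score or B-score, a plate-position-corrected score, falls beyond the plate's 99.7% confidence bounds, in either direction; inactive means both scores lie inside the 99.7% bounds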;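 further: scored against the spread of the other compound wells on the same plate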
PKA kinase inh: inhibitors of human protein kinase A. PKA Kemptide phosphorylation, Kinase-Glo ATP luminescence. 65,000 tested, 0.1% active. AID 524. P17612. inhibition, % at 6 µM;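 active means inhibition above the screen-wide mean inhibition plus 3 SD, cut at about 21% in these data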
JNK3 blocker: blocks human JNK3 kinase activity; P53779; purified JNK3 kinase activity, HTS; inhibition, % at 8 µM; 60,000 tested, 0.61% active; AID 746; in the data active means inhibition above about 17%;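 further: 0% = DMSO and 100% = reference inhibitor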
Target sequence (P53779 whole entry, looked up): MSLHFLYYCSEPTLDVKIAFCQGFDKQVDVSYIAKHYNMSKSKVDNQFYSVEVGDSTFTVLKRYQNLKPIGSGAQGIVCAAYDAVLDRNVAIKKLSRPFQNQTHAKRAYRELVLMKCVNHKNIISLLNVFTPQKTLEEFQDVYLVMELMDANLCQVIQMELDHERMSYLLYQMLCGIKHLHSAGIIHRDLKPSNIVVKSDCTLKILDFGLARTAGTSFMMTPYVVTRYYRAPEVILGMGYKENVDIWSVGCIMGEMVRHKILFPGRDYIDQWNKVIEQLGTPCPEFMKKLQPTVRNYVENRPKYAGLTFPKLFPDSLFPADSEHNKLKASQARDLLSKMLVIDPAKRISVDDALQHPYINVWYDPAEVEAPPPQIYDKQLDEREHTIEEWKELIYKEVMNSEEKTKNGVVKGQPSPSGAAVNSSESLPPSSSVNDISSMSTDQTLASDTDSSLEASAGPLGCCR
D1 allo mod: allosterically modulates the human D1 dopamine receptor | B-score at 10 µM | HEK293 D1, CRE-luciferase, dopamine EC30 potentiation; actives deviate in either direction | 58,000 tested, 5.9% active | AID 641 | P21728;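 active means luminescence count or its row- and column-corrected plate score outside the 99.7% band of the plate's sample wells, on either side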
Active calls of the source: *.

`COCCN1Cc2cccc(C(=O)Nc3cc(C)cc(C)c3)c2C1=O` gave ROCK2 inh 1, DAT uptake mod 1.8*, PKA kinase inh 9, JNK3 blocker 2 and D1 allo mod -0.075.
Screening COc1ccc(CN2CCc3ccccc3C2)c(OC)c1OC returned DAT uptake mod -1.1.
Screening CN(C)S(=O)(=O)c1ccc(-c2csnn2)s1 returned DAT uptake mod -0.0081.
`COc1cc2c(cc1NC(=O)COc1ccc3ccccc3c1)oc1ccccc12` gave DAT uptake mod -7.8*.
`COc1ccccc1N1CCN(CC(O)COc2c(OC)cccc2OC)CC1` (configuration not stated) gave ROCK2 inh 9, DAT uptake mod -1.3, PKA kinase inh 10, JNK3 blocker -6 and D1 allo mod -4.6*.
For Cc1c(Br)c([N+](=O)[O-])nn1C(C)C(=O)N1CCCc2ccccc21 (configuration not stated) the results were DAT uptake mod -8.2*.
CC(C)(C)c1ccc(OCC(=O)Nc2ccc(-c3nc4cccnc4o3)cc2)cc1 was read as DAT uptake mod -0.11.
Cc1[nH]n(-c2ccccc2)c(=O)c1-c1ccc(Cl)cc1 was read as DAT uptake mod 0.46.
`O=C(NC1=NCCS1)c1cc2ccccc2o1` gave ROCK2 inh -3, DAT uptake mod -0.44, PKA kinase inh 3, JNK3 blocker 3 and D1 allo mod -4.6*.
Screening CN(C)c1ccc(/C=N/n2ncc3ccccc32)cc1 returned DAT uptake mod 0.92, PKA kinase inh 1 and D1 allo mod -3.4*.
For COc1ccc(-c2nnc3c4ccccc4c(C)nn23)cc1 the results were DAT uptake mod 0.5.
For CCOC(=O)C1CCN(CC(=O)Nc2c(C(=O)OC)[nH]c3ccccc23)CC1 the results were ROCK2 inh 3, DAT uptake mod -8.2*, PKA kinase inh 5, JNK3 blocker -6 and D1 allo mod -0.66.
For Nc1nnc(COc2ccccc2)s1 the results were DAT uptake mod -0.39.
`CC(=O)C(=Nc1ccc(Cl)cc1Cl)NNc1cccc(Cl)c1` gave DAT uptake mod -1.5.
CCc1ccc(NCc2nc3ccccc3c(=O)[nH]2)cc1 was read as DAT uptake mod -9.2*.
COC(=O)c1sccc1NC(=O)c1ccc(OC)cc1 was read as ROCK2 inh 6, DAT uptake mod 0.13, PKA kinase inh 6, JNK3 blocker 38* and D1 allo mod 2.9.
Screening Cc1cc(C)c2nc(N3CCC(C(=O)N4CCN(C(=O)c5ccco5)CC4)CC3)sc2c1 returned DAT uptake mod 3.7*.
For COc1ccc(-c2ncncc2-c2csc(C)n2)c(O)c1OC the results were DAT uptake mod -0.7.
Screening CCOC(=O)N1CCN(c2ncnc3c2oc2nc(C)c4c(c23)CC(C)(C)OC4)CC1 returned ROCK2 inh 2, PKA kinase inh 1, JNK3 blocker 4 and D1 allo mod 1.7.
Screening COc1ccc(Cl)cc1-c1n[nH]c(=S)o1 returned ROCK2 inh 10, DAT uptake mod -0.2, PKA kinase inh 10, JNK3 blocker 37* and D1 allo mod 0.34.
Screening Cn1c(SCCOc2ccccc2Cl)nnc1-c1cccs1 returned DAT uptake mod 0.78.
`O=C(CSc1nnc2scc(-c3ccccc3)n12)N1CCN(Cc2ccccc2)CC1` gave ROCK2 inh 4, DAT uptake mod 2.1*, PKA kinase inh 10, JNK3 blocker -3 and D1 allo mod 1.4.
CCN(CC)CCNC(=O)c1ccc2c(=O)n(CCc3ccccc3)c(=O)[nH]c2c1 was read as DAT uptake mod 1.2, PKA kinase inh -3 and D1 allo mod -3.1*.
